This passage reports binding signal results from publication PMC11006913.

Residue numbers refer to the chain shown, from its start.

Common to all, as to assay: PBM; 200 nM protein, PBS
Common to all, as to details: dsDNA, one strand shown

The target of assay [1] is HOXB6 (Homo sapiens, UniProt P17509 132-218, K202E).
Assay [2] concerns the target T1, NKX2-6 (Homo sapiens, UniProt A6NCS4 118-204, R150C).
T1 sequence: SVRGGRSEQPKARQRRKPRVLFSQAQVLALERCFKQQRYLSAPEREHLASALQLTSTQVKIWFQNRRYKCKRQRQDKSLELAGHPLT

The target in assay [3] is HOXB6 (Homo sapiens, UniProt P17509 132-218).
HOXB6 (Homo sapiens, UniProt P17509 132-218), sequence (P17509 132-218): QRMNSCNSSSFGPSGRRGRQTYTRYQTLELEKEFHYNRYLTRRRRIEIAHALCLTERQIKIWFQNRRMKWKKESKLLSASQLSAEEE
Assay [4] deals with T2, NKX2-4 (Homo sapiens, UniProt Q9H2Z4 175-261).
T2 sequence: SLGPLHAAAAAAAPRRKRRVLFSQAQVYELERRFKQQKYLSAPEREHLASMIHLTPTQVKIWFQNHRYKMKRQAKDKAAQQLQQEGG

Assay [5] has as its target T3, NKX2-4 (Homo sapiens, UniProt Q9H2Z4 175-261, R246Q).
T3 sequence: T2 sequence with R72Q

Assay [6] concerns the target ALX1 (Homo sapiens, UniProt Q15699 118-204, L144V).
Assay [7] deals with ALX1 (Homo sapiens, UniProt Q15699 118-204, L144R).
ALX1 (Homo sapiens, UniProt Q15699 118-204, L144R), sequence (Q15699 118-204 L144R): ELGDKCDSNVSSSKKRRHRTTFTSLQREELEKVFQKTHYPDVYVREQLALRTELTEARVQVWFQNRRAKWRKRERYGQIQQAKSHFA
The target of assay [8] is NKX3-2 (Homo sapiens, UniProt P78367 192-278, P234S).
NKX3-2 (Homo sapiens, UniProt P78367 192-278, P234S), sequence (P78367 192-278 P234S): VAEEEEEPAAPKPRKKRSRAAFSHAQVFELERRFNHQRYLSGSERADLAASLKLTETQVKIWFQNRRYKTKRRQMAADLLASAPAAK
The target of assay [9] is ALX1 (Homo sapiens, UniProt Q15699 118-204).
ALX1 (Homo sapiens, UniProt Q15699 118-204), sequence (Q15699 118-204): as the sequence (Q15699 118-204 L144R) above, with R27L counted along it
For assay [10], the target named is NKX3-2 (Homo sapiens, UniProt P78367 192-278).
NKX3-2 (Homo sapiens, UniProt P78367 192-278), sequence (P78367 192-278): as the sequence (P78367 192-278 P234S) above, with S43P counted along it
For assay [11], the target named is HOXD13 (Homo sapiens, UniProt P35453 263-343, T313R).
HOXD13 (Homo sapiens, UniProt P35453 263-343, T313R), sequence (P35453 263-343 T313R): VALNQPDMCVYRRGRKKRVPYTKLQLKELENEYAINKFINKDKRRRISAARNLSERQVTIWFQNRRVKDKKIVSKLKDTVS
For assay [12], the target named is HOXD13 (Homo sapiens, UniProt P35453 263-343).
HOXD13 (Homo sapiens, UniProt P35453 263-343), sequence (P35453 263-343): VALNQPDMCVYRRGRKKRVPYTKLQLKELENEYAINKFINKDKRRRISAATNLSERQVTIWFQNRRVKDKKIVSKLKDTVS
The target in assay [13] is HOXD13 (Homo sapiens, UniProt P35453 263-343, T313A).
HOXD13 (Homo sapiens, UniProt P35453 263-343, T313A), sequence (P35453 263-343 T313A): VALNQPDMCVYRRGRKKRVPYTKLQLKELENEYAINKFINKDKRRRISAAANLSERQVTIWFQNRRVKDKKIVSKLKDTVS
Assay [14] concerns the target PROP1 (Homo sapiens, UniProt O75360 56-141).
Assay [15] addresses PROP1 (Homo sapiens, UniProt O75360 56-141, R99H).
Assay [16] has as its target PROP1 (Homo sapiens, UniProt O75360 56-141, F88S).
For assay [17], the target named is ALX3 (Homo sapiens, UniProt O95076 139-225, N203Q).
ALX3 (Homo sapiens, UniProt O95076 139-225, N203Q), sequence (O95076 139-225 N203Q): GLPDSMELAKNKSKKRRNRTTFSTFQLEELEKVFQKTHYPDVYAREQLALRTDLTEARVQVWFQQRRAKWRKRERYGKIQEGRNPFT
The target in assay [18] is ALX3 (Homo sapiens, UniProt O95076 139-225).
ALX3 (Homo sapiens, UniProt O95076 139-225), sequence (O95076 139-225): as the sequence (O95076 139-225 N203Q) above, with Q65N counted along it
Assay [19] has as its target ALX3 (Homo sapiens, UniProt O95076 139-225, L168Q).
Assay [20] deals with ALX3 (Homo sapiens, UniProt O95076 139-225, L168V).
ALX3 (Homo sapiens, UniProt O95076 139-225, L168V), sequence (O95076 139-225 L168V): as the sequence (O95076 139-225 N203Q) above, with L30V, Q65N counted along it
For assay [21], the target named is ALX3 (Homo sapiens, UniProt O95076 139-225, N203S).
ALX3 (Homo sapiens, UniProt O95076 139-225, N203S), sequence (O95076 139-225 N203S): as the sequence (O95076 139-225 N203Q) above, with Q65S counted along it
Assay [22] addresses HOXA2 (Homo sapiens, UniProt O43364 129-215, R185T).
Assay [23] concerns the target PITX2 (Homo sapiens, UniProt Q99697 72-157).
Assay [24] has as its target HOXA2 (Homo sapiens, UniProt O43364 129-215, R185K).
The target of assay [25] is VAX1 (Homo sapiens, UniProt Q5SQQ9 86-172).
VAX1 (Homo sapiens, UniProt Q5SQQ9 86-172), sequence (Q5SQQ9 86-172): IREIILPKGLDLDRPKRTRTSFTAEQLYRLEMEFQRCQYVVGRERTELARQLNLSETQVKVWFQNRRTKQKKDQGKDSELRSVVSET
Assay [26] deals with VAX1 (Homo sapiens, UniProt Q5SQQ9 86-172, T142I).
VAX1 (Homo sapiens, UniProt Q5SQQ9 86-172, T142I), sequence (Q5SQQ9 86-172 T142I): as the sequence (Q5SQQ9 86-172) above, with T57I counted along it
Assay [27] concerns the target HOXA2 (Homo sapiens, UniProt O43364 129-215, Y150S).
Assay [28] has as its target HOXA2 (Homo sapiens, UniProt O43364 129-215).
The target of assay [29] is VAX1 (Homo sapiens, UniProt Q5SQQ9 86-172, K157R).
VAX1 (Homo sapiens, UniProt Q5SQQ9 86-172, K157R), sequence (Q5SQQ9 86-172 K157R): as the sequence (Q5SQQ9 86-172) above, with K72R counted along it
In assay [30] the target is MSX2 (Homo sapiens, UniProt P35548 130-214, R199I).
MSX2 (Homo sapiens, UniProt P35548 130-214, R199I), sequence (P35548 130-214 R199I): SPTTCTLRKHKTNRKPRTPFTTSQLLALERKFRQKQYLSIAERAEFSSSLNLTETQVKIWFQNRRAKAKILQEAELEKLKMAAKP
Assay [31] deals with MSX2 (Homo sapiens, UniProt P35548 130-214).
MSX2 (Homo sapiens, UniProt P35548 130-214), sequence (P35548 130-214): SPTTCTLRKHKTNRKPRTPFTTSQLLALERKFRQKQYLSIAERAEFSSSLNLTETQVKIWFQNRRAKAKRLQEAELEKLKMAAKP
Assay [32] has as its target MSX2 (Homo sapiens, UniProt P35548 130-214, F161Y).
The target in assay [33] is T4, SIX6 (Homo sapiens, UniProt O95475 114-200, L143I).
T4 sequence: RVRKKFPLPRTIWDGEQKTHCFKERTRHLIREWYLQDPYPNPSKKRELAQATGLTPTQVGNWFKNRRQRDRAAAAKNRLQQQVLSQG

HOXB6 (Homo sapiens, UniProt P17509 132-218, K202E), sequence (P17509 132-218 K202E): as the sequence (P17509 132-218) above, with K71E counted along it
ALX1 (Homo sapiens, UniProt Q15699 118-204, L144V), sequence (Q15699 118-204 L144V): as the sequence (Q15699 118-204 L144R) above, with R27V counted along it
HOXA2 (Homo sapiens, UniProt O43364 129-215, Y150S), sequence (O43364 129-215 Y150S): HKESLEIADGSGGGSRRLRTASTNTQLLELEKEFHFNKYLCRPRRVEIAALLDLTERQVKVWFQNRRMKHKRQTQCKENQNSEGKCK
HOXA2 (Homo sapiens, UniProt O43364 129-215, R185K), sequence (O43364 129-215 R185K): as the sequence (O43364 129-215 Y150S) above, with S22Y, R57K counted along it
HOXA2 (Homo sapiens, UniProt O43364 129-215), sequence (O43364 129-215): as the sequence (O43364 129-215 Y150S) above, with S22Y counted along it
HOXA2 (Homo sapiens, UniProt O43364 129-215, R185T), sequence (O43364 129-215 R185T): as the sequence (O43364 129-215 Y150S) above, with S22Y, R57T counted along it
ALX3 (Homo sapiens, UniProt O95076 139-225, L168Q), sequence (O95076 139-225 L168Q): as the sequence (O95076 139-225 N203Q) above, with L30Q, Q65N counted along it
MSX2 (Homo sapiens, UniProt P35548 130-214, F161Y), sequence (P35548 130-214 F161Y): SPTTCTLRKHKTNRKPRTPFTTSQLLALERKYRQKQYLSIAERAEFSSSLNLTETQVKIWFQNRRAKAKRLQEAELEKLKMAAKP
PROP1 (Homo sapiens, UniProt O75360 56-141, F88S), sequence (O75360 56-141 F88S): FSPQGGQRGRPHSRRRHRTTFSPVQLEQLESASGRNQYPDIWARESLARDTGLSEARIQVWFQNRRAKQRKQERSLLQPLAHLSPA
PROP1 (Homo sapiens, UniProt O75360 56-141, R99H), sequence (O75360 56-141 R99H): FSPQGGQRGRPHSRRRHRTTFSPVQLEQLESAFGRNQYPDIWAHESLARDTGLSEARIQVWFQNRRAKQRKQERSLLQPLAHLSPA
PROP1 (Homo sapiens, UniProt O75360 56-141), sequence (O75360 56-141): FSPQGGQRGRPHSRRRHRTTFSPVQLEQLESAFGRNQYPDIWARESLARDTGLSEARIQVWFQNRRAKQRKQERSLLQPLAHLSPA

Regarding AACTACTT, the binding signal in assay [1] is 9.54 upbm affinity estimate (log intensity, higher = more binding, comparable within an allelic series); in assay [2] it was 11.2 upbm affinity estimate (log intensity, higher = more binding, comparable within an allelic series); in assay [3], 10.1 upbm affinity estimate (log intensity, higher = more binding, comparable within an allelic series).

Turning to AGTTCGAG, the binding signal in [4] is 11.3 upbm affinity estimate (log intensity, higher = more binding, comparable within an allelic series); in [5], 11.6 upbm affinity estimate (log intensity, higher = more binding, comparable within an allelic series).

With AGGCGCTC, the binding signal in [1] is 9.06 upbm affinity estimate (log intensity, higher = more binding, comparable within an allelic series); in assay [6], 6.32 upbm affinity estimate (log intensity, higher = more binding, comparable within an allelic series); in assay [7], 6.29 upbm affinity estimate (log intensity, higher = more binding, comparable within an allelic series); in assay [8] it was 10.5 upbm affinity estimate (log intensity, higher = more binding, comparable within an allelic series); in assay [9], 6.17 upbm affinity estimate (log intensity, higher = more binding, comparable within an allelic series); in assay [3] it was 8.87 upbm affinity estimate (log intensity, higher = more binding, comparable within an allelic series). Further, the binding signal in assay [10] is 10.6 upbm affinity estimate (log intensity, higher = more binding, comparable within an allelic series).

In the case of CCACGGGC, the binding signal in [1] was 9 upbm affinity estimate (log intensity, higher = more binding, comparable within an allelic series); in assay [11], 9.41 upbm affinity estimate (log intensity, higher = more binding, comparable within an allelic series); in assay [12], 9.46 upbm affinity estimate (log intensity, higher = more binding, comparable within an allelic series); in assay [13] it was 9.44 upbm affinity estimate (log intensity, higher = more binding, comparable within an allelic series); in [3], 9.06 upbm affinity estimate (log intensity, higher = more binding, comparable within an allelic series).

On to ACATTAAC, for which the binding signal in [1] was 10 upbm affinity estimate (log intensity, higher = more binding, comparable within an allelic series).

CCACGCTC: the binding signal was 8.98 upbm affinity estimate (log intensity, higher = more binding, comparable within an allelic series) in [1]; 6.83 upbm affinity estimate (log intensity, higher = more binding, comparable within an allelic series) in assay [14]; 6.88 upbm affinity estimate (log intensity, higher = more binding, comparable within an allelic series) in assay [15]; 6.58 upbm affinity estimate (log intensity, higher = more binding, comparable within an allelic series) in assay [16]; 9.03 upbm affinity estimate (log intensity, higher = more binding, comparable within an allelic series) in assay [3].

For the sequence TACATTAA, the binding signal in assay [1] is 10 upbm affinity estimate (log intensity, higher = more binding, comparable within an allelic series); in assay [17] it was 8.45 upbm affinity estimate (log intensity, higher = more binding, comparable within an allelic series); in [18], 11 upbm affinity estimate (log intensity, higher = more binding, comparable within an allelic series); in assay [19], 9.29 upbm affinity estimate (log intensity, higher = more binding, comparable within an allelic series); in [20], 9.07 upbm affinity estimate (log intensity, higher = more binding, comparable within an allelic series); in assay [21] it was 8.57 upbm affinity estimate (log intensity, higher = more binding, comparable within an allelic series).

Turning to CGTGGCAG, the binding signal is 9.05 upbm affinity estimate (log intensity, higher = more binding, comparable within an allelic series) in assay [1]; 7.29 upbm affinity estimate (log intensity, higher = more binding, comparable within an allelic series) in assay [22]; 8.07 upbm affinity estimate (log intensity, higher = more binding, comparable within an allelic series) in [23]; 10.5 upbm affinity estimate (log intensity, higher = more binding, comparable within an allelic series) in assay [24]; 7.05 upbm affinity estimate (log intensity, higher = more binding, comparable within an allelic series) in assay [25]; 7.33 upbm affinity estimate (log intensity, higher = more binding, comparable within an allelic series) in assay [26]. For the same sequence, the binding signal was 10.4 upbm affinity estimate (log intensity, higher = more binding, comparable within an allelic series) in [27]; 7.45 upbm affinity estimate (log intensity, higher = more binding, comparable within an allelic series) in [28]; 7.05 upbm affinity estimate (log intensity, higher = more binding, comparable within an allelic series) in assay [29]; 9.07 upbm affinity estimate (log intensity, higher = more binding, comparable within an allelic series) in assay [3].

Regarding CGGATCCG, the binding signal was 9.01 upbm affinity estimate (log intensity, higher = more binding, comparable within an allelic series) in [1]; 9.47 upbm affinity estimate (log intensity, higher = more binding, comparable within an allelic series) in [30]; 6.32 upbm affinity estimate (log intensity, higher = more binding, comparable within an allelic series) in assay [6]; 7.82 upbm affinity estimate (log intensity, higher = more binding, comparable within an allelic series) in assay [17]; 6.18 upbm affinity estimate (log intensity, higher = more binding, comparable within an allelic series) in assay [7]; 9.48 upbm affinity estimate (log intensity, higher = more binding, comparable within an allelic series) in assay [31]. Moreover, the binding signal in assay [18] was 7.83 upbm affinity estimate (log intensity, higher = more binding, comparable within an allelic series); in assay [19] it was 7.82 upbm affinity estimate (log intensity, higher = more binding, comparable within an allelic series); in assay [20], 7.74 upbm affinity estimate (log intensity, higher = more binding, comparable within an allelic series); in assay [32] it was 9.45 upbm affinity estimate (log intensity, higher = more binding, comparable within an allelic series); in assay [8] it was 10.3 upbm affinity estimate (log intensity, higher = more binding, comparable within an allelic series); in [9], 6.2 upbm affinity estimate (log intensity, higher = more binding, comparable within an allelic series). The binding signal in assay [21] is 7.82 upbm affinity estimate (log intensity, higher = more binding, comparable within an allelic series); in [3] it was 8.86 upbm affinity estimate (log intensity, higher = more binding, comparable within an allelic series); in [10], 10.3 upbm affinity estimate (log intensity, higher = more binding, comparable within an allelic series).

Consider ATCATGAT, for which the binding signal in assay [33] was 10.4 upbm affinity estimate (log intensity, higher = more binding, comparable within an allelic series).

In the case of CGAGGCTC, the binding signal in assay [1] was 9.01 upbm affinity estimate (log intensity, higher = more binding, comparable within an allelic series); in assay [2] it was 9.43 upbm affinity estimate (log intensity, higher = more binding, comparable within an allelic series); in assay [3], 9.11 upbm affinity estimate (log intensity, higher = more binding, comparable within an allelic series).

AGGGGTCA: in assay [4], the binding signal is 11.2 upbm affinity estimate (log intensity, higher = more binding, comparable within an allelic series).

As for ATACATAC, in [33], the binding signal was 10.4 upbm affinity estimate (log intensity, higher = more binding, comparable within an allelic series).

As to GATACATC, the binding signal in assay [33] was 10.4 upbm affinity estimate (log intensity, higher = more binding, comparable within an allelic series).

On to TAATATTA, for which the binding signal in assay [1] is 10 upbm affinity estimate (log intensity, higher = more binding, comparable within an allelic series); in assay [17], 8.61 upbm affinity estimate (log intensity, higher = more binding, comparable within an allelic series); in [21], 8.68 upbm affinity estimate (log intensity, higher = more binding, comparable within an allelic series).

Turning to CGGAGGCC, the binding signal in assay [1] was 8.93 upbm affinity estimate (log intensity, higher = more binding, comparable within an allelic series); in [22], 7.34 upbm affinity estimate (log intensity, higher = more binding, comparable within an allelic series); in assay [11], 9.47 upbm affinity estimate (log intensity, higher = more binding, comparable within an allelic series); in assay [24], 10.1 upbm affinity estimate (log intensity, higher = more binding, comparable within an allelic series); in [12], 9.47 upbm affinity estimate (log intensity, higher = more binding, comparable within an allelic series); in assay [13] it was 9.66 upbm affinity estimate (log intensity, higher = more binding, comparable within an allelic series). Besides, the binding signal in assay [27] is 10.3 upbm affinity estimate (log intensity, higher = more binding, comparable within an allelic series); in [28] it was 7.12 upbm affinity estimate (log intensity, higher = more binding, comparable within an allelic series); in assay [3], 8.97 upbm affinity estimate (log intensity, higher = more binding, comparable within an allelic series).

In the case of AGTCCCCC, the binding signal in assay [1] was 8.9 upbm affinity estimate (log intensity, higher = more binding, comparable within an allelic series); in assay [6] it was 6.53 upbm affinity estimate (log intensity, higher = more binding, comparable within an allelic series); in assay [7], 6.37 upbm affinity estimate (log intensity, higher = more binding, comparable within an allelic series); in [9] it was 6.41 upbm affinity estimate (log intensity, higher = more binding, comparable within an allelic series); in [3], 8.97 upbm affinity estimate (log intensity, higher = more binding, comparable within an allelic series).
